Mcl1 Noxa PPI = disrupts binding of human Mcl-1 to Noxa peptide. TR-FRET Mcl-1/Noxa peptide binding, 2 h. inhibition, % at 21.7 µM. actives 1.5% (n = 220,000). AID 1022;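 active = compounds that cut the protein-peptide binding signal by more than 50% relative to plate controls in a single-dose test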;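 also: His-tagged Mcl-1 with rhodamine Noxa BH3 peptide and terbium anti-His antibody; 0% = Mcl-1 plus Noxa peptide wells and 100% = peptide-only wells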
Target sequence (Q07820 whole entry, looked up): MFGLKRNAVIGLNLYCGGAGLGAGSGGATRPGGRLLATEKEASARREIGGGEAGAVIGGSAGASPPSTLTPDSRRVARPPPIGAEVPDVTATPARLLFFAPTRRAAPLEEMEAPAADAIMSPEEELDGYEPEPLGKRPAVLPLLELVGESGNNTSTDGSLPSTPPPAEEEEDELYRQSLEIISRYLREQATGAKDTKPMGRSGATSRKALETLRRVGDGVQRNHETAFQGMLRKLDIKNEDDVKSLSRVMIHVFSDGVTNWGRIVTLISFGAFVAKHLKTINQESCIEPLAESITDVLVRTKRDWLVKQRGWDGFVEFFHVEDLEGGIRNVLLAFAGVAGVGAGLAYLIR
14-3-3 Bad inh = disrupts binding of bovine 14-3-3 zeta to phospho-Bad peptide. P63103. TR-FRET 14-3-3zeta/Dy647-pBad peptide displacement, 1 h. inhibition, % at 21.7 µM. actives 0.71% (n = 220,000);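 active = inhibition above about 70%, limit read from the data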;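 also: 0% = full 14-3-3 plus peptide FRET controls and 100% = background without 14-3-3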
Target sequence (P63103 whole entry, looked up): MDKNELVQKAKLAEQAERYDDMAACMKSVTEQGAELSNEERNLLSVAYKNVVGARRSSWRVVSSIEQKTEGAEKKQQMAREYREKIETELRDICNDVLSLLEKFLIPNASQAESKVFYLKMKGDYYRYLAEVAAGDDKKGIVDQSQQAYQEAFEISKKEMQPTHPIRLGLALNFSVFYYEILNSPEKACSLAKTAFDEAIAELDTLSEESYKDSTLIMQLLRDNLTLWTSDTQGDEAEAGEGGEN
Mcl1-Bid inh = disrupts binding of human Mcl-1 to Bid peptide | Q07820 | TR-FRET Mcl-1/Bid-Dy647 peptide binding, 1536-well | inhibition, % at 21.7 µM | actives 0.97% (n = 220,000) | AID 1021;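 active = compounds that cut the binding signal by more than half at the single screening dose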;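 also: His-tagged Mcl-1 with europium anti-His antibody binding Bid BH3 peptide; 0% = Mcl-1 plus peptide wells and 100% = peptide-only wells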
Arbovirus anti = antivirals against arbovirus infection; arbovirus infection cell-based antiviral screen; inhibition, % at 10 µM; actives 0.37% (n = 200,000); in the data active = inhibition above about 30%
Mcl-1 Bim block = human Bim-Mcl-1 interaction inhibition | Bead-based flow cytometry, Bim peptide-Mcl-1 binding | Q07820 | actives 0.1% (n = 190,000) | inhibition, % at 10 µM; in the data active = inhibition above about 40%;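 also: 0% = no compound tracer wells and 100% = peptide blocker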
The depositor's hits bear a star; x = no result given; [ ] = dose if it differs, or a comment. In the library only some 3% were active in any assay of this set; here they are far more common.

SMILES	Mcl1 Noxa PPI	14-3-3 Bad inh	Mcl1-Bid inh	Arbovirus anti	Mcl-1 Bim block
CCOC(=O)c1c(CN2CCN(C)CC2)oc2ccc(O)cc12	20.1	74.7*	21.0	0.5	-1.0
CCOc1ccc(NC(=O)NNC(=O)c2ccc(CC)s2)cc1	5.1	-6.4	-27.7	5.3	3.0
COc1cc(/C=N/NC(=O)C(Cc2c[nH]c3ccccc23)NC(=O)OCC(C)C)cc([N+](=O)[O-])c1O (centres undefined)	51.9*	2.0	-40.6	-9.2	-2.0
Cc1nnc(SCC(=O)O)s1	16.8	1.7	-28.8	3.7	0.0
Cc1cc(C)n(CCc2nc(-c3ccco3)cs2)n1	52.7*	-10.8	-33.3	10.3	-20.0
CCc1nnc(NC(=O)CSc2nc(-c3ccc(F)cc3)cc(-c3ccccc3)c2C#N)s1	-14.3	20.0	60.0*	-8.4	-14.0
O=C(Cn1c2ccccc2c(=O)c2ccccc21)N/N=C/c1cc([N+](=O)[O-])ccc1N1CCCCC1	43.4	70.0	67.0*	-6.3	-8.0
COC(=O)c1ccc(COc2ccc(/C=C(\C#N)c3nc4ccccc4[nH]3)cc2OC)o1	4.5	5.8	-35.0	-5.4	-3.0
O=C(CNC(=O)c1ccc([N+](=O)[O-])cc1)N/N=C\c1ccc(OC(=O)c2ccccc2)cc1	41.7	60.5	74.7*	0.0	19.0
CC1=NOC(=O)/C1=C\c1ccc(-c2ccc(Br)cc2C(=O)O)o1	15.9	8.6	-114.8	6.0	0.0
CCOC(=O)C(CSCC(=O)c1ccc(Cl)cc1)NC(=O)OC(C)(C)C (centres undefined)	-2.7	15.2	-7.6	0.0	0.0
O=C(O)COc1ccccc1/C=N/Nc1ccc(S(=O)(=O)Nc2ccc(Cl)cc2)cc1[N+](=O)[O-]	72.9*	21.1	23.3	5.9	0.0
CC1=CC2=NC(=O)/C(=C/c3cccn3Cc3ccccc3)C(=N)N2O1	16.1	-1.4	-1.1	x	x
COc1ccccc1Nc1ncnc2ccc(C)cc12	6.2	-3.2	-19.9	3.3	-2.0
CCc1c(C)[nH]c2ccc(OC)cc2c1=S	73.5*	-5.7	-2.5	-8.0	-5.0
O=C(O)c1cccc(NC(=O)c2ccc(S(=O)(=O)c3ccccc3)cc2)c1	4.7	-3.5	1.1	10.9	-3.0
O=C(O)Cc1sc(N/N=C\c2ccccc2)nc1-c1ccccc1	61.9*	-10.7	-35.3	-4.9	-3.0
O=C(O)C1Sc2[nH]c(=O)sc2C2c3cc(Br)ccc3OC(=O)C12 (centres undefined)	44.0	2.6	-25.8	x	x
Cc1ccc(CNc2nc(C)nc3sc4c(c23)CCC4)cc1	-16.1	-15.8	91.2*	7.0	0.0
NC(=O)c1ccc(Nc2nnc(-c3ccc(O)cc3)c3ccccc23)cc1	51.8*	25.4	13.2	-1.6	-4.0
CCOc1ccc(CN2CCN(C(=O)c3cccc(F)c3)CC2)cc1	36.4	72.1*	65.9*	7.0	0.0
FC(F)(F)c1ccc(C2Nc3cccc4cccc(c34)N2)cc1	27.4	-0.3	-53.5	-7.5	-2.0
COC(=O)/C(=C/c1cn(C(C)=O)c2ccccc12)[N+](=O)[O-]	61.0*	-2.6	-7.9	x	x
O=C(O)c1nn(-c2ccccc2-c2n[nH]c(=O)[nH]c2=O)c(=O)[nH]c1=O	15.2	2.9	-36.8	x	x
Cc1ccc(S(=O)(=O)Nc2ccccc2C(=O)NCc2cccnc2)cc1	66.1*	10.0	12.2	2.1	0.0
SMILES	Mcl1 Noxa PPI	14-3-3 Bad inh	Mcl1-Bid inh	Arbovirus anti	Mcl-1 Bim block
COc1ccc(C(=O)N[C@H](C(=O)OCC(=O)NC(=O)c2cccn2C)C(C)C)cc1	0.4	2.3	-10.2	4.1	-1.0
O=C(NCCn1ccc2ccccc21)c1cccc([N+](=O)[O-])c1	-9.2	-10.6	-33.7	-12.6	0.0
CSc1nc(=S)c2[nH]c(=S)[nH]c2[nH]1	51.0*	16.5	-61.2	x	x
COc1ccc(CCNS(=O)(=O)c2ccc3c(c2)OCCO3)cc1	-18.6	83.9*	-38.8	20.7	0.0
O=c1oc(-c2cccs2)nc2sc3c(c12)CCC3	x	-1.1	3.0	10.2	-2.0
O=C(CSCc1ccccc1Cl)Nc1c[nH]c(=O)[nH]c1=O	0.8	-15.1	-21.0	-1.4	-2.0
O=S(=O)([N-]c1nc2ccccc2nc1-n1cc[n+](Cc2ccccc2)c1)c1ccc(Br)cc1	-74.3	6.4	-21.7	x	x
Cn1cc(CN2CCc3sccc3C2)c(-c2ccccc2F)n1	22.5	-9.8	-13.8	-3.6	-2.0
O=Cc1ccc(OCc2ccccn2)cc1	14.9	-3.9	-14.6	34.1*	22.0
C/C(=N\NC(=O)c1c(Cl)c(C)nn1C)c1cccc(NC(=O)COc2ccccc2)c1	-65.2	19.6	59.8*	-5.2	4.0
COC(=O)c1cc(N2C(=O)C3C(C2=O)C2(C)C=CC3(C)O2)ccc1Cl (centres undefined)	68.8*	6.3	-0.6	-8.8	6.0
CCOc1ccc(NC(=O)c2ccc(OC)cc2)cc1	8.3	22.4	-6.4	2.1	-2.0
COc1ccc(CNC(=O)c2c(F)c(F)c(F)c(F)c2F)cc1	-6.4	-14.2	-11.5	-0.5	-5.0
COc1ccc(C2C(C#N)=C(N)OC3=C2C(=O)CC(C)C3)c(OC)c1OC (centres undefined)	17.6	-1.5	52.5*	10.2	-6.0
O=C(CSc1nnc(SCc2ccc(Cl)cc2)s1)N/N=C/c1c[nH]c2ccccc12	65.5*	90.2*[fluorescence artefact?]	92.5*	-23.2	-6.0
CCCCc1[nH]nc2c1C1(C(=O)N(CC)c3ccccc31)C(C#N)=C(N)O2 (centres undefined)	105.9*	-10.0	0.2	8.9	-2.0
Cn1c(N)c(C(=O)COC(=O)c2cc(-c3ccco3)nc3ccccc23)c(=O)n(C)c1=O	86.7*	7.7	25.7	-0.8	7.0
CCN(CC)c1ccc(NC(=O)c2cc3ccccc3o2)c(C)c1	50.7*	53.7	-12.6	11.3	-2.0
C=CCNC(C(=O)Nc1cccc(OC)c1)c1ccccc1 (centres undefined)	-3.0	-8.0	-14.2	-11.3	1.0
O=C1/C(=C\c2ccco2)NC(=S)N1c1ccccc1	58.0*	1.5	-31.1	3.5	3.0
COc1ccc(NC(=O)NCCCN2CCN(c3ccccc3F)CC2)cc1	56.0*	-8.8	-20.1	x	x
C1CC(CN2CCOCC2)CN(Cc2nc(CC3CC3)no2)C1 (centres undefined)	6.0	-15.8	-33.0	-4.3	-1.0
Cc1c(CC=C(Cl)Cl)c(=O)[nH]c2c(C)cccc12	-4.5	2.3	-1.9	0.6	11.0
O=C(C(c1ccccc1)c1ccccc1)N1CCOCC1	-8.0	-3.0	-23.8	0.9	-1.0
COc1ccc(C(=O)CSc2nnc(CN3CCCC3)n2-c2ccc(F)cc2)c(OC)c1	52.7*	-17.6	-4.1	5.2	-9.0
SMILES	Mcl1 Noxa PPI	14-3-3 Bad inh	Mcl1-Bid inh	Arbovirus anti	Mcl-1 Bim block
COc1cc(C(=O)NCCOc2cc(C)cc(C)c2)c(Br)c(OC)c1OC	5.5	-1.1	-7.1	-25.0	0.0
CCOc1ccc2nc(NC(=O)CSc3nc(-c4ccccc4)c(C#N)c(=O)[nH]3)sc2c1	48.4	-6.8	-7.8	61.5*	0.0
CCOC(=O)C(NCCCCl)c1ccccc1 (centres undefined)	7.0	72.9*	-20.2	3.0	2.0
CCCCCc1nc2c(c(=O)c3ccccc3n2C)c(=O)n1Cc1ccc(OC)cc1	-11.5	6.7	-7.3	x	x
COc1ccc(CCN=C(N)NS(=O)(=O)c2ccccc2)cc1OC	12.4	-7.9	-3.0	0.7	-5.0
COc1ccccc1NC(=O)CSCc1nc2ccccc2[nH]1	13.4	3.6	51.6*	4.3	-4.0
CCCCCCn1c(SCC(=O)Nc2cc(C)on2)nc2ccccc2c1=O	x	-8.7	-13.1	-10.5	-1.0
